# Among all 3,400 compounds or so, about 160 (4.7%) were called active.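 How the source made its calls: active means fitted curve reaches 30% activation at a concentration no higher than the top valid tested dose, luminescence rising; inconclusive means no clear call, values can overlap the other calls; inactive means signal moving opposite to the expected increase, plus the rest.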 A selection follows. Potency and affinity values are given separately.
# Assay: TCF/LEF reporter activation in neural progenitors – cell-based, iPS-derived NPC, luciferase, Wnt3a, cherry-pick, dose response (AID 1053144);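 further: Wnt3a stimulus is conditioned medium from Wnt3a-transfected mouse L cells at 5% in well; 0% = neutral control wells and 100% = CHIR-99021 positive control wells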
# Conditions: Wnt3a EC25, 24 h; series mostly up to 26 µM; activation: at the top concentration
row,Structure (SMILES),activation
1,COc1cccc(C(=O)NC2=NCCS2)c1,2.66% (inactive)
2,Cc1ccc(C(=O)NC2=NCCS2)cc1,9.97% (inactive)
3,Cc1cnc(C(=O)Nc2nnc(C(C)C)s2)cn1,7.46% (inactive)
4,CCOC(=O)C1(NC(=O)C2(NC(=O)CN3C(=O)c4ccccc4C3=O)CCCC2)CCCC1,3.07% (inactive)
5,O=c1c2ccccc2c(=O)n(-c2ccccc2)n1-c1ccccc1,0.139% (inactive)
6,Cc1cccc(/C(N)=N/OC(=O)c2cccs2)c1,16.7% (inactive)
7,Cc1cccc(/C(N)=N/OC(=O)c2ccncc2)c1,6.69% (inactive)
8,CC(Sc1nncn1C)C(=O)Nc1ccc(N2CCCCC2)cc1 (stereo unspecified),1.46% (inactive)
9,O=C1c2ccccc2C(Nc2ccccc2)N1c1ccc(Cl)cn1 (stereo unspecified),2.25% (inactive)
10,COc1n[nH]c(C(=O)Nc2nc3ccccc3s2)c1[N+](=O)[O-],13.5% (inactive)
11,CN(C)S(=O)(=O)c1ccc(C(=O)NCCOc2ccccc2)cc1,11.9% (inactive)
12,Cc1ccc(C(=O)CC(SCC(=O)O)c2ccc([N+](=O)[O-])cc2)cc1 (stereo unspecified),-14.7% (inactive)
13,Cc1cc(C(=O)COC(=O)c2ccc(N)c([N+](=O)[O-])c2)c(C)n1Cc1ccc2c(c1)OCO2,5.38% (inactive)
14,Cc1ccc2nc(NC(=O)c3ccc(Cl)s3)sc2c1,0.191% (inactive)
15,Nc1nc(Nc2ccccc2)sc1C(=O)c1ccccc1,19.5% (inactive)
16,Brc1ccc(-c2cn3ccccc3n2)cc1,14.5% (inactive)
17,O=C(NCc1ccccn1)Nc1cccc(Cl)c1,8.88% (inactive)
18,O=C(Nc1ccc(Cl)cc1)c1ccc(-c2ccccn2)s1,7.67% (inactive)
19,C(=N\NCc1ccccc1)/c1ccc2ncccc2c1,4.68% (inactive)
20,CN(C)c1ccc(N=Nc2cccc(F)c2)cc1,3.61% (inactive)
21,CC(C)(CNC(=O)c1cccc(S(=O)(=O)N2CCCCC2)c1)N1CCOCC1,5.12% (inactive)
22,Cc1ccc(CNC(=O)COC(=O)C2CCN(S(=O)(=O)c3cccs3)CC2)cc1,7.64% (inactive)
23,Oc1[nH]c2ccccc2c1N=Nc1ccccc1,6.5% (inactive)
24,O=C(N=Nc1c(O)[nH]c2ccccc12)c1ccc2c(c1)OCO2,5.2% (inactive)
25,CCCCCn1c(CN2CCN(C(=O)c3ccco3)CC2)nc2c1c(=O)n(C)c(=O)n2C,-1.47% (inactive)

row,Structure (SMILES),activation
1,O=C(CSc1nnc2ccccn12)c1ccc(Cl)cc1,5.28% (inactive)
2,Cc1nnc(SCC(=O)c2ccc(Cl)cc2)n(N)c1=O,4.61% (inactive)
3,CCCCN(CC)C(=O)c1cc2cc3ccc(OC)cc3nc2o1,6.64% (inactive)
4,Cc1ccc2nc(-c3ccc(NC(=O)COCC(=O)O)cc3)sc2c1,4.24% (inactive)
5,Cc1ccc2nc(-c3ccc(NS(=O)(=O)c4ccc(F)c(F)c4)cc3)sc2c1,-0.027% (inactive)
6,Cc1cc(C)cc(N(CC(=O)Nc2ccc(-c3nc4ccc(C)cc4s3)cc2)S(C)(=O)=O)c1,-0.43% (inactive)
7,Cc1ccc(C2(C)NC(=O)N(CC(=O)Nc3ccc(-c4nc5ccc(C)cc5s4)cc3)C2=O)cc1 (stereo unspecified),2.88% (inactive)
8,CC1=CCC(C(=O)O)C(C(=O)Nc2ccc(-c3nc4ccc(C)cc4s3)cc2)C1 (stereo unspecified),8.13% (inactive)
9,Cc1ccc2nc(-c3ccc(NC(=O)CSc4nc(N)cc(=O)[nH]4)cc3)sc2c1,3.34% (inactive)
10,Cc1ccc(C)c(-n2ccnc2SCC(=O)Nc2cccc(S(=O)(=O)NC3=NCCC3)c2)c1,10.6% (inactive)
11,CCC(=O)Nc1c(C(=O)Nc2ccc3c(c2)OCCO3)oc2ccccc12,12.9% (inactive)
12,N=c1cc(C2(O)CCCCC2)n2c(nc3ccccc32)s1,1.82% (inactive)
13,Cc1ccnc(NC(=O)C2CC(=O)N(c3ccc4c(c3)OCCO4)C2)c1 (stereo unspecified),3.35% (inactive)
14,c1ccc(-c2nnc(-c3ccccn3)nn2)nc1,4.64% (inactive)
15,CCC(=O)Nc1cc(C(=O)OCC(=O)c2ccccc2)ccc1C,18.1% (inactive)
16,COC(=O)[C@H](CCSC)NC(=O)c1cccnc1SC,0.828% (inactive)
17,O=C(CCN1C(=O)C2CCCCC2C1=O)Nc1nc2c(F)cc(F)cc2s1 (stereo unspecified),11.7% (inactive)
18,CN(c1ccc(C(=O)NCCSC(C)(C)C)cc1)S(=O)(=O)c1ccccc1,-1.26% (inactive)
19,Cc1ccc(C)c(OCc2nc3ccccc3[nH]2)c1,14% (inactive)
20,COc1ccc(NC(=O)N2CCCc3ccccc32)cc1,3.63% (inactive)
21,COc1cccc(NC(=O)n2ncc3c(C)cccc32)c1,-11.3% (inactive)
22,O=C(Cc1noc2ccccc12)Nc1ccccn1,12.4% (inactive)
23,Cc1nc(C(C)NC(=O)CCc2nnc(CCCc3ccccc3)o2)c(C)s1 (stereo unspecified),10.9% (inactive)
24,c1ccc2nc(SCc3cn4ccccc4n3)cnc2c1,6.56% (inactive)
25,CC(=O)Nc1ccc(-c2nc3ccccc3o2)cc1,7.88% (inactive)

row,Structure (SMILES),activation
1,CC(=O)Nc1ccc2oc(-c3ccccc3)nc2c1,7.44% (inactive)
2,O=C(N/N=C/c1ccc(F)cc1)c1ccccc1,6.49% (inactive)
3,Cc1ccc(NC(=O)COc2ccc3c(c2)OCO3)c(Cl)c1,10.7% (inactive)
4,COc1ccc(C(=O)Cc2ccc3c(c2)OCO3)c(O)c1,11.2% (inactive)
5,COc1ccc(/C=N/Nc2ccc([N+](=O)[O-])cc2)cc1O,10.8% (inactive)
6,Cc1ccc(/C=N/NC(=O)c2cccs2)cc1[N+](=O)[O-],7.64% (inactive)
7,Cc1c(C(=O)OCC(=O)NCC2CCCO2)cccc1[N+](=O)[O-] (stereo unspecified),7.65% (inactive)
8,Cc1cc(-c2nnc(-c3cccc(Cl)c3)o2)no1,14.5% (inactive)
9,O=C(/C=C/c1ccc(O)cc1)c1ccccc1,15.6% (inactive)
10,COc1ccc(/C=C/C(=O)c2ccccc2)c(OC)c1,8.57% (inactive)
11,O=S(=O)(c1ccccc1)n1ccc(-c2cnc(-c3ccccc3)s2)n1,9.35% (inactive)
12,O=C(Nc1cccnc1Cl)c1cc(-c2ccco2)on1,12.4% (inactive)
13,CC(C)c1cc(C(=O)NCCc2ccccc2)no1,8.37% (inactive)
14,O=C(Nc1ccc(F)c(Cl)c1)c1cc(-c2ccco2)on1,13.2% (inactive)
15,COc1ccc(NC(=O)c2cc(-c3ccco3)on2)cc1,9.44% (inactive)
16,Cc1ccc(NC(=O)/C=C/c2ccc3c(c2)OCO3)nc1,8.44% (inactive)
17,COc1ccc(CNC(=O)Nc2cccc(C)c2)cc1,8.1% (inactive)
18,Cc1ccc(SCC(=O)NC(=O)NCCC(C)C)c(C)c1,13.2% (inactive)
19,Cc1ccc(OCC(=O)Nc2ccc(Cl)cc2)c([N+](=O)[O-])n1,17.6% (inactive)
20,Cc1ccc(C(=O)CCC2CCCCC2=O)cc1 (stereo unspecified),9.76% (inactive)
21,CCC(=O)Nc1cccc(-c2nc3ccc(C)cc3o2)c1,19.1% (inactive)
22,Cc1ccc2nc(-c3cccc(NC(=O)c4ccc5c(c4)OCCO5)c3)oc2c1,7.37% (inactive)
23,O=[N+]([O-])c1ccccc1N/N=C1\CCc2ccccc21,8.32% (inactive)
24,O=C(NCc1nnc(SCC(=O)N2CCCc3ccccc32)o1)c1c(F)cccc1Cl,10.2% (inactive)
25,COc1ccc(N=Cc2c(O)[nH]c3ccccc23)cc1,13% (inactive)

row,Structure (SMILES),activation
1,CC(C)CSc1nnc2c(n1)[nH]c1ccccc12,3.64% (inactive)
2,Fc1ccc(-c2nc3ccccc3[nH]2)cc1,13.1% (inactive)
3,O=C(/C=C(\Nc1ccccc1)c1ccccc1)c1ccccc1,-0.624% (inactive)
4,c1ccc2oc(SCc3cn4ccsc4n3)nc2c1,10.8% (inactive)
5,Cc1ccc(SCc2cn3cc(Cl)ccc3n2)cc1,7.16% (inactive)
6,O=C(CNC(=O)c1ccccc1F)c1ccccc1,0.87% (inactive)
7,O=C(CCN1CCN(c2ccccc2)CC1)Nc1ccc(OCc2ccccc2)cc1,1.26% (inactive)
8,Cc1ccnc(NC(=O)c2ccc(S(=O)(=O)N3CCC(C)CC3)cc2)c1,6.2% (inactive)
9,O=C(/C=C/c1ccc(OC2CSC2)cc1)c1ccccc1,2.74% (inactive)
10,CSc1ccc(/C=N/NC(=O)c2cc(O)cc(O)c2)cc1,15.1% (inactive)
11,N=c1c2c(ncn1CCCO)Oc1c(ccc3ccccc13)C2c1ccccc1 (stereo unspecified),-1.09% (inactive)
12,COc1ccc(O)c(/C=N/N2CCCCC2)c1,10.5% (inactive)
13,COc1ccccc1CCc1nnc(CCC(=O)N(C)Cc2cccc3cnccc23)o1,7.69% (inactive)
14,Clc1nc2ccccc2cc1/C=N/Nc1nc2ccccc2[nH]1,6.98% (inactive)
15,CC(/C=N/Nc1nc2ccccc2[nH]1)=C\c1ccccc1,6.18% (inactive)
16,C(=N\Nc1nc2ccccc2[nH]1)/c1ccc2c(c1)OCCO2,8.63% (inactive)
17,C(=N\Nc1nc2ccccc2[nH]1)/c1cccc2cccnc12,-6.2% (inactive)
18,Cc1ccsc1/C=N/Nc1nc2ccccc2[nH]1,13.7% (inactive)
19,C(=N\Nc1nc2ccccc2[nH]1)/c1cccs1,6.38% (inactive)
20,C=CCn1cc(/C=N/Nc2nc3ccccc3[nH]2)c2ccccc21,6.37% [at 6 µM] (inactive)
21,Cc1nn(-c2ccccc2)c(C)c1/C=N/Nc1nc2ccccc2[nH]1,20.5% (inactive)
22,O=C(NCCc1ccccc1F)C(=O)Nc1nccs1,8.45% (inactive)
23,CSc1ccccc1OCc1cc(C(=O)N2CCCC(C)C2)no1 (stereo unspecified),18.5% (inactive)
24,CCCC(=O)c1ccc(N2CCC(C)CC2)c(F)c1,8.52% (inactive)
25,COc1ccc(C(=O)Nc2nnc(SCC(=O)Nc3ccc(NC(C)=O)cc3)s2)c(OC)c1,12.3% (inactive)

row,Structure (SMILES),activation
1,Cc1ccc(NC(=O)c2ccc(F)cc2)nc1,15.3% (inactive)
2,CCOC(=O)c1cnc2c(-c3ccccc3)cnn2c1N,7.17% (inactive)
3,Cn1c(SCc2ccc(F)cc2)nnc1-c1ccccn1,13.4% (inactive)
4,COC(=O)c1c(-c2ccc(SC)cc2)sc2ccc(OC)cc12,7.8% (inactive)
5,O=C(O)c1cc(N/N=C/c2ccc(N3CCOCC3)cc2)ccc1Cl,-1.2% (inactive)
6,Cc1ccc(NC(=O)c2ccccn2)c(Br)c1,6.25% (inactive)
7,Cc1cnc(NC(=O)c2ccccn2)s1,-0.046% (inactive)
8,COc1ccc(NC(=O)Nc2ccc3oc(C)nc3c2)cc1,13% (inactive)
9,Fc1ccccc1-c1cc2ncccc2cn1,11.5% (inactive)
10,COc1cccc(C(=O)COC(=O)c2cccs2)c1,11.3% (inactive)
11,COc1ccc(C(=O)COC(=O)c2cccs2)cc1,8.71% (inactive)
12,CCn1c(COc2ccc(OC)cc2)nc2ccccc21,11.6% (inactive)
13,COc1ccccc1OCc1cc(C(=O)N2CCN(C)C(c3ccccc3)C2)no1 (stereo unspecified),15.3% (inactive)
14,COc1cc(Cl)ccc1OCc1cc(C(=O)N(C)CC2CCCCO2)no1 (stereo unspecified),8.88% (inactive)
15,Cc1ccccc1Nc1nc(N)c2ccccc2n1,3.57% (inactive)
16,Nc1nc(Nc2ccccc2)nc2ccccc12,2.38% (inactive)
17,CCOC(=O)c1oc2nc3c(cc2c1N)CCCC3,8.93% (inactive)
18,O=C(CSc1nnc(C2CC2)n1C1CC1)c1ccc(Br)s1,10.4% (inactive)
19,Oc1ccccc1-c1cc(-c2ccc(F)cc2)n[nH]1,19.7% (inactive)
20,Cc1ccccc1-c1cc(-c2ccccc2O)n[nH]1,20.9% (inactive)
21,COC(=O)c1cc(C)nc(Nc2nc(C(N)Cc3ccc(Cl)cc3)cs2)n1 (stereo unspecified),-5.29% (inactive)
